In PubChem BioAssay (EPA / NIEHS):
Inconclusive results are not listed. Activity calls are given as the source filed them. Rule for the calls, unless noted: active = hit-call score of the fitted dose curve at least 0.9, where 1 is the maximum; inactive = score below 0.9.

Key:
[1] = read-out: Interleukin-1 alpha (IL1a), IL1A (gene 3552); experiment: BSK_LPS_IL1a: BioMAP Diversity Plus: LPS Assay for Interleukin-1 alpha (IL1a) Biomarker Activity (AID 2283080); conditions: primary human HUVEC with PBMC; actives raise or lower the signal
Method in brief: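 Human umbilical vein endothelial cells co-cultured with peripheral blood mononuclear cells were LPS-stimulated and exposed to test chemicals for 24 h. IL-1 alpha was quantified by ELISA, with bidirectional curve fitting against DMSO as the negative control and baseline.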

[2] = read-out: Monocyte Chemoattractant Protein-1 (MCP1), CCL2 (gene 6347); experiment: BSK_LPS_MCP1: BioMAP Diversity Plus: LPS Assay for Monocyte Chemoattractant Protein-1 (MCP1) Biomarker Activity (AID 2283081); conditions: primary human HUVEC with PBMC; actives raise or lower the signal
Method in brief: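 HUVEC plus PBMC co-culture (human primary cells, LPS system) exposed to test chemical for 24 h; MCP-1 measured by ELISA. Bidirectional curve fitting against DMSO baseline; parallel SRB total-protein staining flags overt cytotoxicity.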

[3] = BSK_LPS_PGE2: BioMAP Diversity Plus: LPS Assay for Prostaglandin E2 (PGE2) Biomarker Activity (AID 2283082); conditions: primary human HUVEC with PBMC; actives raise or lower the signal;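 for AC50: secreted prostaglandin E2 measured by ELISA in LPS-stimulated co-culture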
Method in brief: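 Endpoint derived from bidirectional curve fitting versus DMSO of ELISA-measured PGE2 in LPS-stimulated human primary vascular co-culture (HUVEC with PBMC) harvested at 24 h.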

[4] = read-out: Macrophage colony-stimulating factor (MCSF), CSF1 (gene 1435); experiment: BSK_LPS_MCSF: BioMAP Diversity Plus: LPS Assay for Macrophage colony-stimulating factor (MCSF) Biomarker Activity (AID 2283083); conditions: primary human HUVEC with PBMC; actives raise or lower the signal
Method in brief: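 Human umbilical vein endothelial cells co-cultured with peripheral blood mononuclear cells were exposed to compound for 24 h. M-CSF levels were measured by ELISA, and bidirectional curve fitting used DMSO as the negative control and baseline.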

[5] = read-out: Tissue Factor, F3 (gene 2152); experiment: BSK_LPS_TissueFactor: BioMAP Diversity Plus: LPS Assay for Tissue Factor Biomarker Activity (AID 2283084); conditions: primary human HUVEC with PBMC; actives raise or lower the signal
Method in brief: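 Human umbilical vein endothelial cells co-cultured with peripheral blood mononuclear cells were dosed and stimulated with LPS. Cell-surface CD142 was quantified by ELISA at 24 h. Activity was fitted bidirectionally against DMSO baseline.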

[6] = read-out: Tumor necrosis factor (Homo sapiens) (UniProt P01375); experiment: BSK_LPS_TNFa: BioMAP Diversity Plus: LPS Assay for Tumour Necrosis Factor alpha (TNFa) Biomarker Activity (AID 2283085); conditions: primary human HUVEC with PBMC; actives raise or lower the signal
Method in brief: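 Primary human vascular co-culture of HUVEC and PBMC; TNFa ELISA 24 h after treatment, analysed as increase or decrease relative to DMSO control.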

[7] = read-out: Vascular cell adhesion molecule 1 (VCAM1), VCAM1 (gene 7412); experiment: BSK_LPS_VCAM1: BioMAP Diversity Plus: LPS Assay for Vascular cell adhesion molecule 1 (VCAM1) Biomarker Activity (AID 2283086); conditions: primary human HUVEC with PBMC; actives raise or lower the signal
Method in brief: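 Primary human vascular co-culture (umbilical vein endothelium plus PBMC) stimulated with LPS received chemical; 24 h later VCAM-1 was read by ELISA. Overt cytotoxicity was assessed by sulforhodamine B staining of parallel cultures at the same time point.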

[8] = read-out: CD38, CD38 (gene 952); experiment: BSK_SAg_CD38: BioMAP Diversity Plus: SAg Assay for CD38 Biomarker Activity (AID 2283087); conditions: primary human HUVEC with PBMC; actives raise or lower the signal
Method in brief: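 Fluorescence ELISA of cell-surface CD38 served as the read-out, with either increase or decrease fitted against DMSO controls. Cells were a human umbilical vein endothelium plus PBMC co-culture under SEB/TSST-1 stimulation, measured 24 h after dosing.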

[9] = read-out: CD40, CD40 (gene 958); experiment: BSK_SAg_CD40: BioMAP Diversity Plus: SAg Assay for CD40 Biomarker Activity (AID 2283088); conditions: primary human HUVEC with PBMC; actives raise or lower the signal
Method in brief: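 Human umbilical vein endothelial cells co-cultured with PBMC; CD40 levels measured by ELISA with fluorescence read-out 24 h after chemical dosing. Gain or loss of signal fitted bidirectionally against DMSO baseline.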

[10] = read-out: Monocyte Chemoattractant Protein-1 (MCP1), CCL2 (gene 6347); experiment: BSK_SAg_MCP1: BioMAP Diversity Plus: SAg Assay for Monocyte Chemoattractant Protein-1 (MCP1) Biomarker Activity (AID 2283090); conditions: primary human HUVEC with PBMC; actives raise or lower the signal
Method in brief: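 MCP-1 levels in the endothelial–PBMC SAg co-culture were quantified by ELISA at 24 h post-dosing; both increases and decreases versus DMSO scored. Cytotoxicity monitored by SRB total protein in parallel cultures.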

[11] = read-out: E-selectin (Homo sapiens) (UniProt P16581); experiment: BSK_SAg_Eselectin: BioMAP Diversity Plus: SAg Assay for Eselectin Biomarker Activity (AID 2283091); conditions: primary human HUVEC with PBMC; actives raise or lower the signal
Method in brief: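 HUVEC co-cultured with PBMC, compound dosed then read at 24 h; E-selectin measured by ELISA. Activity fitted bidirectionally against DMSO as negative control and baseline.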

[12] = read-out: Monokine induced gamma interferon (MIG), CXCL9 (gene 4283); experiment: BSK_SAg_MIG: BioMAP Diversity Plus: SAg Assay for Monokine induced gamma interferon (MIG) Biomarker Activity (AID 2283092); conditions: primary human HUVEC with PBMC; actives raise or lower the signal
Method in brief: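 Values reflect bidirectional fitting of ELISA-measured MIG against DMSO vehicle, taken 24 h after dosing of a co-culture of human umbilical vein endothelial cells and peripheral blood mononuclear cells.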

[13] = BSK_SAg_PBMCCytotoxicity: PBMC Cytotoxicity Assessment in the BioMAP Diversity Plus: SAg Assay (AID 2283093); conditions: primary human HUVEC with PBMC;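 note: PBMC viability measured as Alamar Blue reduction fluorescence at 546/580 nm; fitted both ways against DMSO so a hit may be loss or gain of signal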
Method in brief: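 Compound added to 75,000 PBMC/well for 1 h; SEB and TSST-1 then added at 20 ng/mL final each; 90 h incubation; Alamar Blue 6 h; read 546/580 nm ex/em. Activity fitted bidirectionally relative to DMSO baseline.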

[14] = read-out: Interleukin-8 (IL8), CXCL8 (gene 3576); experiment: BSK_SAg_IL8: BioMAP Diversity Plus: SAg Assay for Interleukin-8 (IL8) Biomarker Activity (AID 2283094); conditions: primary human HUVEC with PBMC; actives raise or lower the signal
Method in brief: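 In this co-culture of human umbilical vein endothelium with peripheral blood mononuclear cells, IL-8 is assayed by ELISA at 24 h. DMSO serves as baseline for bidirectional curve fitting.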

[15] = BSK_SAg_Proliferation: Cell Proliferation Assessment in the BioMAP Diversity Plus: SAg Assay (AID 2283095); conditions: primary human HUVEC with PBMC;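 note: relative cell number as total protein by SRB absorbance in sub-confluent culture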
Method in brief: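 Readout is SRB-stained protein (560 nm) in a primary human HUVEC and PBMC co-culture; sub-confluent cultures are read at 96 h. Activity is fitted bidirectionally using DMSO as baseline.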

[16] = BSK_SAg_SRB: Viability Assessment in the BioMAP Diversity Plus: SAg Assay (AID 2283096); conditions: primary human HUVEC with PBMC;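 note: cells read one day after compound addition; hits may be either gain or loss of signal compared with DMSO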
Method in brief: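 Total protein by sulforhodamine B staining, 24 h after dosing, in HUVEC–PBMC co-culture; DMSO-referenced bidirectional fitting.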

[17] = read-out: CD69, CD69 (gene 969); experiment: BSK_SAg_CD69: BioMAP Diversity Plus: SAg Assay for CD69 Biomarker Activity (AID 2283089); conditions: primary human HUVEC with PBMC; actives raise or lower the signal
Method in brief: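 Values derive from bidirectional fitting relative to DMSO vehicle. Cells: umbilical vein endothelium plus peripheral blood mononuclear cells, treated 24 h before fluorescent ELISA for CD69.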

[18] = target: human CYP2A6, CYP2A6 (gene 1548) (UniProt P11509); experiment: NVS_ADME_hCYP2A6: NovaScreen (NVS) CYP450-related Enzyme Activity (ADME) Assay for human CYP2A6 (AID 2283099; active = hit-call score of the fitted dose curve at least 0.9, where 1 is the maximum)
human CYP2A6, CYP2A6 (gene 1548), sequence (P11509 whole entry, looked up): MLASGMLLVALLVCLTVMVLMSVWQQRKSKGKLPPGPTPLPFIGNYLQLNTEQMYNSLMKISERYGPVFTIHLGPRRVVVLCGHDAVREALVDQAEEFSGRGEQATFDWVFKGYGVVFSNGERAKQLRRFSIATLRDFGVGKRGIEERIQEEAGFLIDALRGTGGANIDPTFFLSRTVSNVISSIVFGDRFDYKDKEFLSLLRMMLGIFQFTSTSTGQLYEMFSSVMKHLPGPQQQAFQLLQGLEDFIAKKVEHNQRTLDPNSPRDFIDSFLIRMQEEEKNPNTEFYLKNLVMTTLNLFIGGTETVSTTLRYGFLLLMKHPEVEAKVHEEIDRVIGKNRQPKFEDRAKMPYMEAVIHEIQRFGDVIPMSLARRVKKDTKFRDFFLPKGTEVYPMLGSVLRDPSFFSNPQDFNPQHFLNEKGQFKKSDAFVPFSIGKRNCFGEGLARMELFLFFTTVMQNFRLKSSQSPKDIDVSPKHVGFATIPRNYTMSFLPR
Method in brief: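 Cell-free fluorescence readout of recombinant human CYP2A6 expressed in insect cells, read 0.5 h after dosing; loss of signal versus acetonitrile negative control. Primary screen in duplicate at 10 uM; actives re-run in concentration-response up to 20 uM.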

[19] = target: human CYP2B6, CYP2B6 (gene 1555) (UniProt P20813); experiment: NVS_ADME_hCYP2B6: NovaScreen (NVS) CYP450-related Enzyme Activity (ADME) Assay for human CYP2B6 (AID 2283101; active = hit-call score of the fitted dose curve at least 0.9, where 1 is the maximum)
human CYP2B6, CYP2B6 (gene 1555), sequence (P20813 whole entry, looked up): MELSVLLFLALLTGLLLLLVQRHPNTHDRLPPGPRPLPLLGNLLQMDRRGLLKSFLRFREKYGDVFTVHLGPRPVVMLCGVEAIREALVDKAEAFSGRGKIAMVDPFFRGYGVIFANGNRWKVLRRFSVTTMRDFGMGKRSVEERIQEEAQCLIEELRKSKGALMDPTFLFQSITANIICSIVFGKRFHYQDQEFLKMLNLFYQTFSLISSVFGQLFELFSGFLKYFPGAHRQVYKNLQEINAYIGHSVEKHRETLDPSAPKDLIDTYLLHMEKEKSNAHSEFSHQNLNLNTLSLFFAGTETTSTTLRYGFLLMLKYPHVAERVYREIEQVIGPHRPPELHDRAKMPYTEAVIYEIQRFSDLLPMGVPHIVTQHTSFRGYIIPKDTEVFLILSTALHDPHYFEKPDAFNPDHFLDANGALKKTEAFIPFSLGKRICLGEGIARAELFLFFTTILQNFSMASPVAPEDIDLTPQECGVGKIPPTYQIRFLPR
Method in brief: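 Compounds were first screened in duplicate at 10 uM against recombinant enzyme, with the fluorescent product measured after 1 hour. Active compounds were retested over a concentration series. Loss of fluorescence versus acetonitrile control was scored as reduced enzyme activity.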

Measured: AC50

Tumor necrosis factor (Homo sapiens), sequence (P01375 whole entry, looked up): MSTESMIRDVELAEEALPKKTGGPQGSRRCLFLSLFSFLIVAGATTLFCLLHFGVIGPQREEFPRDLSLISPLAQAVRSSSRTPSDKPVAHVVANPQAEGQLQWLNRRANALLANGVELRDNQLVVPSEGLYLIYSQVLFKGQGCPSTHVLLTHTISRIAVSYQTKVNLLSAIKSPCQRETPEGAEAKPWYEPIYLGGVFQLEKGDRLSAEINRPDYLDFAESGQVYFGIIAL
E-selectin (Homo sapiens), sequence (P16581 whole entry, looked up): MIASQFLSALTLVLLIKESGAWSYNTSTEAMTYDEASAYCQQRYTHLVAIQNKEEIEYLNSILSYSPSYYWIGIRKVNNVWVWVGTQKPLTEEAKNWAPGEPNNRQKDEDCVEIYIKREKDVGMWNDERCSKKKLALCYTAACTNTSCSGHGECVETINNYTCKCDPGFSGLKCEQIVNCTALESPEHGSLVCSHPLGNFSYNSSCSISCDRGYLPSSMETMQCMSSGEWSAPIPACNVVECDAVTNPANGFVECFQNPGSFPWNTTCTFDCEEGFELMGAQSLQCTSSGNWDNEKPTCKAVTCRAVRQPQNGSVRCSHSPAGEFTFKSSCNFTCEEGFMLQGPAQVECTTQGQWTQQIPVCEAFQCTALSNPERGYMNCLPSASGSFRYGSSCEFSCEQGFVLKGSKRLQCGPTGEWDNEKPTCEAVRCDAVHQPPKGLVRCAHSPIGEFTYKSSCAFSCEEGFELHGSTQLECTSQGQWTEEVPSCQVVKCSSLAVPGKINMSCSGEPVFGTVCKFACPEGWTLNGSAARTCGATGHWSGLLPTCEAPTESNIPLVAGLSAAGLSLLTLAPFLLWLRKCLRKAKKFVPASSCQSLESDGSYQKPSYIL

O=C(Cl)c1c(Cl)c(Cl)c(C(=O)Cl)c(Cl)c1Cl
not listed: [17] | [18] | [19]
inactive: all other assays above

C=CCCCCCCCCC=O
not listed: [17] | [18] | [19]
inactive: all other assays above

O=C1CCCCCCCCCCCN1
active: [6] 11.9 µM
not listed: [9] | [18] | [19]
inactive: all other assays above

COc1ccc(C(=O)c2ccccc2)c(O)c1
active: [3] 4.59 µM
not listed: [17] | [18] | [19]
inactive: all other assays above

Cc1ccc([N+](=O)[O-])cc1N
active: [11] 5.91 µM | [18] 10 µM | [19] 2.51 µM
not listed: [17]
inactive: all other assays above

CCCCC1C(=O)N(c2ccccc2)N(c2ccccc2)C1=O
not listed: [18] | [19]
inactive: all other assays above

C1CNCCN1
not listed: [9] | [18] | [19]
inactive: all other assays above
